Experimental findings from PubChem BioAssay (EPA / NIEHS) are described below.

A short description of test [1]: ATG_M_32_CIS: Attagene CIS-FACTORIAL HepG2 Assay for M32 Transcription Factor (Internal Marker) (AID 2282949).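 Note: background control marker of the multiplexed CIS panel rather than a real target.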 Conditions: HepG2 Attagene cis-factorial M32 reporter, mRNA; actives raise or lower the signal. The gist of the method:
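Following 24 h chemical exposure of HepG2 cells transiently expressing cis-promoter reporter constructs, reporter transcript levels were determined by RT-PCR with fluorescent labelling and capillary electrophoresis, then fitted bidirectionally against DMSO.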

Test [2] in a line: ATG_M_06_CIS: Attagene CIS-FACTORIAL HepG2 Assay for M06 Transcription Factor (Internal Marker) (AID 2282950). Conditions: HepG2 Attagene CIS-FACTORIAL M06 internal marker reporter; actives raise or lower the signal. The gist of the method:
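Cells (HepG2, transiently carrying cis-driven reporter units) receive chemical for 24 h before RNA isolation. Reporter cDNA is PCR-amplified, FAM-labelled by primer extension, HpaI-digested and sized on a capillary analyser.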

Test [3] deals with Hypoxia-inducible factor 1-alpha (Homo sapiens) (UniProt Q16665). Kind of test: ATG_HIF1a_CIS: Attagene CIS-FACTORIAL HepG2 Assay for human Hypoxia Inducible Factor 1 (HIF1A) (AID 2282951). Conditions: HepG2 Attagene cis-factorial HIF1a reporter transcription; actives raise or lower the signal. The gist of the method:
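Fluorescence intensity of capillary-separated, 6-FAM-labelled reporter amplicons gives mRNA induction in HepG2 cells carrying transfected cis-promoter reporter units; cells exposed 24 h, responses fitted up or down from DMSO.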

Test [4] deals with Hepatocyte nuclear factor 6 (Homo sapiens) (UniProt Q9UBC0). Kind of test: ATG_HNF6_CIS: Attagene CIS-FACTORIAL HepG2 Assay for human Hepatocyte Nuclear Factor 6 (HNF6) (AID 2282952). Particulars: HepG2 Attagene cis-factorial HNF6 reporter transcription; actives raise or lower the signal. The gist of the method: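 HepG2 cells transiently transfected with cis-element-driven multiple reporter transcription units, dosed 24 h; reporter mRNA quantified by RT-PCR, FAM primer extension, HpaI digestion and capillary electrophoresis; bidirectional fit versus DMSO baseline.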

For test [5], the target named is Heat shock factor protein 1 (Homo sapiens) (UniProt Q00613). Description: ATG_HSE_CIS: Attagene CIS-FACTORIAL HepG2 Assay for human Heat Shock Transcription Factor 1 (HSE) (AID 2282953). Conditions: HepG2 HSE cis-reporter, Attagene RNA transcription; actives raise or lower the signal. The gist of the method:
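Liver-derived HepG2 cells carry transiently introduced multiple reporter units governed by cis promoters. Reporter RNA measured 24 h post-dose through reverse transcription, PCR amplification, fluorescent labelling and capillary electrophoresis, normalised to DMSO.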

Test [6] can be described thus: ATG_MRE_CIS: Attagene CIS-FACTORIAL HepG2 Assay for human Metal Responsive Element (MRE) (AID 2282954). Particulars: HepG2 MRE cis-reporter transcription, Attagene multiplex; actives raise or lower the signal. The method in brief:
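HepG2 cells transiently transfected with multiple cis-element reporter units measure endogenous MTF1-driven transcription. After 24 h compound exposure, reporter mRNA is quantified by RT-PCR with 6-FAM labelling, HpaI digestion and capillary electrophoresis; bidirectional fits versus DMSO.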

A short description of test [7]: ATG_PBREM_CIS: Attagene CIS-FACTORIAL HepG2 Assay for human Phenobarbital-responsive Enhancer Module (PBREM) (AID 2282955). Conditions: HepG2 PBREM cis-reporter, Attagene multiplexed transcription; actives raise or lower the signal. The method in brief:
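Cells were transfected with cis-element reporter units and treated for 24 h, after which RNA was extracted and reporter transcripts measured by RT-PCR and capillary electrophoresis.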

The target in test [8] is Paired box protein Pax-6 (Homo sapiens) (UniProt P26367). Kind of test: ATG_Pax6_CIS: Attagene CIS-FACTORIAL HepG2 Assay for human Paired Box 6 (PAX6) (AID 2282956). Conditions: HepG2 CIS-FACTORIAL PAX6 reporter transcription, RNA readout; actives raise or lower the signal. The gist of the method: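 Multiplexed cis-reporter HepG2 system; 24 h treatment; reporter mRNA read by RT-PCR/CE fluorescence; bidirectional fit vs DMSO.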

Test [9] can be described thus: ATG_PXRE_CIS: Attagene CIS-FACTORIAL HepG2 Assay for human Pregnane X Receptor Element (PXRE) (AID 2282957). Conditions: HepG2 Attagene CIS-FACTORIAL PXRE reporter, mRNA; actives raise or lower the signal. The method in brief: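 HepG2 cells transiently transfected with cis-regulated multiple reporter transcription units; endogenous factor activity measured as reporter mRNA 24 h after dosing. RT-PCR, fluorescent primer extension, HpaI digestion, capillary electrophoresis; bidirectional fit versus DMSO baseline.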

Test [10] in a line: ATG_PPRE_CIS: Attagene CIS-FACTORIAL HepG2 Assay for human Peroxisome Proliferator-activated Response Element (PPRE) (AID 2282958). Particulars: HepG2 PPRE cis-element reporter, Attagene transcription factor profiling; actives raise or lower the signal. The gist of the method:
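In this cell-based multiplex, a PPRE cis element drives a reporter sequence in transiently transfected HepG2 cells. Following 24 h treatment, labeled cDNA amplicons are sized and quantified by capillary electrophoresis, with DMSO defining baseline.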

A short description of test [11]: ATG_RORE_CIS: Attagene CIS-FACTORIAL HepG2 Assay for human RAR-related Orphan Receptor Element (RORE) (AID 2282959). Particulars: HepG2 Attagene cis-factorial RORE reporter, mRNA; actives raise or lower the signal. The gist of the method: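 Endogenous factor activity at a cis response element is read as reporter transcript levels in HepG2 cells, 24 h post-dose. Transcripts are quantified by RT-PCR with capillary electrophoresis, and data fitted in both directions against DMSO.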

In test [12] the target is Transcription factor Sp1 (Homo sapiens) (UniProt P08047). Description: ATG_Sp1_CIS: Attagene CIS-FACTORIAL HepG2 Assay for human Specificity Protein 1 (Sp1) (AID 2282961). Particulars: HepG2 Sp1 cis-reporter transcription, actives raise or lower the signal. The gist of the method:
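Cells: HepG2, transiently transfected with cis-regulated multiplexed reporters. Exposure: 24 h. Detection: reporter transcripts amplified, fluorescently labeled, restriction-digested and sized by capillary electrophoresis. Analysis: bidirectional fit relative to DMSO.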

A short description of test [13]: ATG_SREBP_CIS: Attagene CIS-FACTORIAL HepG2 Assay for human Sterol Regulatory Element Binding (SREBP) (AID 2282962). Conditions: HepG2 Attagene cis-factorial SREBP reporter, mRNA; actives raise or lower the signal. The gist of the method: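 mRNA induction of transfected cis-promoter reporters in HepG2 cells, 24 h post-dose. Detection: RT-PCR with 6-FAM-labelled products, HpaI digest, capillary electrophoresis. DMSO served as negative control and baseline.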

Test [14] concerns the target Signal transducer and activator of transcription 3 (Homo sapiens) (UniProt P40763). Description: ATG_STAT3_CIS: Attagene CIS-FACTORIAL HepG2 Assay for human Signal Transducer and Activator of Transcription 3 (STAT3) (AID 2282963). Particulars: HepG2, Attagene cis-factorial STAT3 reporter transcription; actives raise or lower the signal. The gist of the method:
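HepG2 cells transiently transfected with cis-element-driven multiple reporter transcription units; after 24 h chemical exposure, reporter mRNA measured by RT-PCR, 6-FAM primer-extension labelling, HpaI digestion and capillary electrophoresis. Bidirectional fitting versus DMSO baseline.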

Test [15] in a line: ATG_TA_CIS: Attagene CIS-FACTORIAL HepG2 Assay for human TA Basal Promoter (AID 2282964). Conditions: HepG2 Attagene CIS-factorial TA basal promoter reporter; actives raise or lower the signal. The gist of the method:
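Background internal-marker endpoint from a 52-component HepG2 cis-reporter panel. Cells treated 24 h; reporter transcripts quantified via RT-PCR and CE fluorescence against DMSO baseline.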

A short description of test [16]: ATG_TCF_b_cat_CIS: Attagene CIS-FACTORIAL HepG2 Assay for human T-Cell-Factor with beta-catenin (TCF/b-cat) (AID 2282965). Conditions: HepG2 TCF/beta-catenin cis-reporter transcription, actives raise or lower the signal. The gist of the method:
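HepG2 cells transiently transfected with multiple cis-promoter-regulated reporter transcription units, so endogenous transcription factor activity is measured. Reporter mRNA read 24 hours after dosing by RT-PCR, fluorescent labelling and capillary electrophoresis; bidirectional fitting against DMSO.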

Test [17] can be described thus: ATG_TAL_CIS: Attagene CIS-FACTORIAL HepG2 Assay for human TAL Basal Promoter (AID 2282966).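 Note: background control endpoint measuring basal TAL promoter reporter mRNA not a specific factor.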 Particulars: HepG2 Attagene cis-factorial TAL promoter reporter; actives raise or lower the signal. The gist of the method: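 HepG2 cells were transiently transfected with promoter-driven multiplexed reporter units and dosed for 24 h. Reporter mRNA was measured by RT-PCR with capillary electrophoresis fluorescence; bidirectional fits used DMSO as baseline, serving as a background control.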

Test [18] is described as follows: ATG_TGFb_CIS: Attagene CIS-FACTORIAL HepG2 Assay for human Transforming Growth Factor (TGF) (AID 2282967). Particulars: HepG2 Attagene CIS TGFb reporter, mRNA transcription; actives raise or lower the signal. The method in brief: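 Liver HepG2 line, cis-factorial reporter panel, 24 h dosing. Quantitation: RT-PCR products labeled with 6-FAM, cut with HpaI, resolved by capillary electrophoresis; DMSO-referenced bidirectional analysis.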

The nature of test [19]: ATG_VDRE_CIS: Attagene CIS-FACTORIAL HepG2 Assay for human Vitamin D Receptor Element (VDRE) (AID 2282968). Particulars: HepG2 VDRE cis-reporter transcription, actives raise or lower the signal. The method in brief: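 HepG2 cells transiently transfected with cis-element reporter units, dosed 24 h; reporter mRNA measured by RT-PCR, 6-FAM labeling, HpaI digestion and capillary electrophoresis. Activity fitted bidirectionally against DMSO baseline.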

Test [20] in a line: ATG_Sox_CIS: Attagene CIS-FACTORIAL HepG2 Assay for human SRY-box transcription factor (SOX) (AID 2282960). Conditions: HepG2 Attagene cis-factorial SOX reporter, mRNA; actives raise or lower the signal. The gist of the method:
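Measures mRNA induction of a SOX1-associated reporter in HepG2 after 24 h dosing. Fluorescently labelled RT-PCR fragments are separated by capillary electrophoresis, and gain or loss relative to DMSO control is fitted.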

The source made the active and inactive calls. Rule for the calls: active = hit-call score of the fitted dose curve at least 0.9, where 1 is the maximum; inactive = score below 0.9.

In general, AC50 refers to the concentration giving half of the maximal activity seen.

Chain of Hypoxia-inducible factor 1-alpha (Homo sapiens) (Q16665 whole entry, looked up): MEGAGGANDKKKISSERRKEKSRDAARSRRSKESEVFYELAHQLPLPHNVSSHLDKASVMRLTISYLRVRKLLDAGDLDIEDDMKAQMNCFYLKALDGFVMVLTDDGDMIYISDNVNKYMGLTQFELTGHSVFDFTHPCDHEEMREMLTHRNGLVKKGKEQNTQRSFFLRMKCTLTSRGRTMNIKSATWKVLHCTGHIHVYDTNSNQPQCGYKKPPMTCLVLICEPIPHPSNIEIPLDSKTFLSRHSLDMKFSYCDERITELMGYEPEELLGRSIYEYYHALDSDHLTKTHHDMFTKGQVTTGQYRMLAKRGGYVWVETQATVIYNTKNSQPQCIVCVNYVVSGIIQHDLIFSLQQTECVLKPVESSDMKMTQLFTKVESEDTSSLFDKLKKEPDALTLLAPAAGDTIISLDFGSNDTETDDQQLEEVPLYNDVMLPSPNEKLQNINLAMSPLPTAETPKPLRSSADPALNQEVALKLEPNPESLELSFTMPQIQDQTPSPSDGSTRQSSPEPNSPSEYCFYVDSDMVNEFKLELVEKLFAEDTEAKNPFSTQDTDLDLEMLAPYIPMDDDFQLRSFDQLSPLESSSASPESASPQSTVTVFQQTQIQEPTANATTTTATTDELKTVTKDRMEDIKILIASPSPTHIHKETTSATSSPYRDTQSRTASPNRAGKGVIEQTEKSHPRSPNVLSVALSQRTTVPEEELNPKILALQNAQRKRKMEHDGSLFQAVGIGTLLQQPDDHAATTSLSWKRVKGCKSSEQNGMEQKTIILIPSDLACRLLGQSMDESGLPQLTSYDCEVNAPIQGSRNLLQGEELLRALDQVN
Chain of Signal transducer and activator of transcription 3 (Homo sapiens) (P40763 whole entry, looked up): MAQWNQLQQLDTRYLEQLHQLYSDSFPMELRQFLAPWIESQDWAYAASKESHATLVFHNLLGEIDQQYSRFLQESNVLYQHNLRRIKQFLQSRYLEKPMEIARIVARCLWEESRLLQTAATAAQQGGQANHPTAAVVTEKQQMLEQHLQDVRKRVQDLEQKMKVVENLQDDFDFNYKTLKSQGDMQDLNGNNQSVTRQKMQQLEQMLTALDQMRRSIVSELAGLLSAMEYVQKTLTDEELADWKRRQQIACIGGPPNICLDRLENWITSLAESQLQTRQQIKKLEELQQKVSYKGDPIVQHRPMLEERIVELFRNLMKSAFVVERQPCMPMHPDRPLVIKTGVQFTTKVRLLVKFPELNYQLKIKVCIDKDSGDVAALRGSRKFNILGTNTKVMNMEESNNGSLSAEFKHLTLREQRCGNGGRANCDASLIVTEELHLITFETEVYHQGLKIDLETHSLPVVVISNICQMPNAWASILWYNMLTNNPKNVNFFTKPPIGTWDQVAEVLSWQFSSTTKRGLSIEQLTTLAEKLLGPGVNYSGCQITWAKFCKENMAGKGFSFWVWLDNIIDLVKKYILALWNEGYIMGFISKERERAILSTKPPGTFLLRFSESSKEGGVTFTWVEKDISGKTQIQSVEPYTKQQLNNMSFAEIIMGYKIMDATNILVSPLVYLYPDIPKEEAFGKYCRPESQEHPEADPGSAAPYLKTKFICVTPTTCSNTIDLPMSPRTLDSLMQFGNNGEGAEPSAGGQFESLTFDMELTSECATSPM
Chain of Heat shock factor protein 1 (Homo sapiens) (Q00613 whole entry, looked up): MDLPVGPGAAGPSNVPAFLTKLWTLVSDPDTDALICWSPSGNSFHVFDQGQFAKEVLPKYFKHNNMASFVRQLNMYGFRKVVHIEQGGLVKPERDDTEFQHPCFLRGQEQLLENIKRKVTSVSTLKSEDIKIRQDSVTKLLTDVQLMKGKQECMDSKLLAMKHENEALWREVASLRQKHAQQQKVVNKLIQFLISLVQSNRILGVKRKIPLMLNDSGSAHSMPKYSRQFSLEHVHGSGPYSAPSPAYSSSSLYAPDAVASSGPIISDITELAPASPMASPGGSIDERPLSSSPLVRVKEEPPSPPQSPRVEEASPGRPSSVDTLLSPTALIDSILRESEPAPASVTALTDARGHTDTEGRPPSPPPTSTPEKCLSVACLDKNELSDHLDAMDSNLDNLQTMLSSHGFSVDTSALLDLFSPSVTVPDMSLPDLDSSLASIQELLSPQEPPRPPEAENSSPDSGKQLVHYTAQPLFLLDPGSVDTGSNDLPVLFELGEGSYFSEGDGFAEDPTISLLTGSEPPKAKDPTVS
Chain of Hepatocyte nuclear factor 6 (Homo sapiens) (Q9UBC0 whole entry, looked up): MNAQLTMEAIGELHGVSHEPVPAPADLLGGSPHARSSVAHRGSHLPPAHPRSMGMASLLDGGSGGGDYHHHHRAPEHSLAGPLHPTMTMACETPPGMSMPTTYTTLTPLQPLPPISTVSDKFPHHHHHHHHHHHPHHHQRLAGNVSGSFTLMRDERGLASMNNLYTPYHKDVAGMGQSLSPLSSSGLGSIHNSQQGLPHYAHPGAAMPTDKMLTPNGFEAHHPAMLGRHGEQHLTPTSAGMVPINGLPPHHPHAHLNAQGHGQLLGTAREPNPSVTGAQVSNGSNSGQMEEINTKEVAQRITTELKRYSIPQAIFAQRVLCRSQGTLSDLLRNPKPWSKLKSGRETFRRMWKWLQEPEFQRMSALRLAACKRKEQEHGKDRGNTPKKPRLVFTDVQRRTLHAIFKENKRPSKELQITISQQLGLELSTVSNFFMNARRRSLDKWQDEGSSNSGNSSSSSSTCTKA
Chain of Paired box protein Pax-6 (Homo sapiens) (P26367 whole entry, looked up): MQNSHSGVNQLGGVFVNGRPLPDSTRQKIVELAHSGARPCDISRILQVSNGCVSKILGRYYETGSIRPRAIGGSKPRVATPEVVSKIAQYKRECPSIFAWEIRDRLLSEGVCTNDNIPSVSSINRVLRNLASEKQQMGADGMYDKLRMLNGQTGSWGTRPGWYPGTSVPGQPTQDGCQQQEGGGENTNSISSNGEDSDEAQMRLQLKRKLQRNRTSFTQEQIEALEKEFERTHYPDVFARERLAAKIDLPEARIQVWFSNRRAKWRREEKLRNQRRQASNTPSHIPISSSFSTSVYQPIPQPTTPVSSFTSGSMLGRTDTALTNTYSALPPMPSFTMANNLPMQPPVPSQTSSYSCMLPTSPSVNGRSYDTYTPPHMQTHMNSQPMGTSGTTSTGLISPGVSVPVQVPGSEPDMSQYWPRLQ
Chain of Transcription factor Sp1 (Homo sapiens) (P08047 whole entry, looked up): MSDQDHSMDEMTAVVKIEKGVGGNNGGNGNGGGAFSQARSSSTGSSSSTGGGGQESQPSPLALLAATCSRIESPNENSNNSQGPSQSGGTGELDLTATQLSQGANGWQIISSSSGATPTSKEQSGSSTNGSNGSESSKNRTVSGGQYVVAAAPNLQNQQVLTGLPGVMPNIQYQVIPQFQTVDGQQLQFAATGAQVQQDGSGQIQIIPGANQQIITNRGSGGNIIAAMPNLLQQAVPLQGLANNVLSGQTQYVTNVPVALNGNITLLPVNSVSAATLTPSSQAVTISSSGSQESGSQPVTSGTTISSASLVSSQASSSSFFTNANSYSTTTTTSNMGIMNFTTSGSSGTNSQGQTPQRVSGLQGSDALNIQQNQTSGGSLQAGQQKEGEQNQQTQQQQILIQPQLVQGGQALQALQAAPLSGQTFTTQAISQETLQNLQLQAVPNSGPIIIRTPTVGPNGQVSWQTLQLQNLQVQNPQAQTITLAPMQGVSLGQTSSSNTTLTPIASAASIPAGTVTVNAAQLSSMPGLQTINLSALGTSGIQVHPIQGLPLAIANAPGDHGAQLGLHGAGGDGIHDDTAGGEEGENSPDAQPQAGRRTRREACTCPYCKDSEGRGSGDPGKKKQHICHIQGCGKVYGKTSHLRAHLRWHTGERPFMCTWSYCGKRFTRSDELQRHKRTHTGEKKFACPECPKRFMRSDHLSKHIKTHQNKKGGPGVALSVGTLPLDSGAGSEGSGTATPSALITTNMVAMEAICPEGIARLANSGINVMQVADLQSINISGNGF

With `O=C(NC(=O)c1c(F)cccc1F)Nc1cc(Cl)c(Oc2ncc(C(F)(F)F)cc2Cl)c(Cl)c1`, the call in [1], in [2], in test [3], in [4], in test [5] and in test [6] was inactive. Further, the outcome in test [7], in [8], in test [9], in test [10], in test [11] and in test [12] was inactive. Also, the compound was called inactive in test [13], in test [14], in test [15], in test [16], in test [17] and in test [18]. Further, the compound was called inactive in test [19].
As to `CCCCC(CC)C(=O)Cl` (configuration not stated), the outcome in [1], in test [2], in test [3], in test [4], in [5] and in test [6] was inactive. The outcome in [7], in [8], in [10], in test [11], in [20] and in test [12] was inactive. The compound was called inactive in test [14], in test [15], in test [16], in [17] and in test [18].
Take `CC(C)N(C(=O)CCl)c1ccccc1`: the call in [1], in [2], in [4], in test [7], in test [9] and in test [14] was inactive. Besides, the outcome in [15], in [16] and in test [17] was inactive. The AC50 in [3] was 8.65 µM (active); in [5], 52.4 µM (active); in test [6], 44.6 µM (active); in [8], 53.6 µM (active); in [20], 48.2 µM (active); in [12], 26.5 µM (active). Also, the figures for the AC50 in test [13] and in [19] were 33.4 µM (active) and 51.7 µM (active), respectively.
As for `C1CN2CCN1CC2`, the compound was called inactive in test [1], in test [2], in [4], in test [5], in test [6] and in [7]. The call in test [8], in test [9], in [11], in [20], in [12] and in test [13] was inactive. Besides, the compound was called inactive in test [14], in test [15], in test [16], in [17], in test [18] and in test [19]. For the same compound, the AC50 in [3] is 50.5 µM (active).
